Measurements reported in PubChem BioAssay (Tox21).
Inconclusive results are not listed. Calls of active or inactive are those of the source. The call rests on the fitted dose curve; in most records, active means well fitted curve in the direction sought with a large enough effect in the repeat runs; inconclusive means weak or mixed curves; inactive means no such curve, though single readings can be large; an effect the other way counts as inactive or inconclusive.

Assays:
[1] = qHTS RealTime-Glo MT Cell Viability Assay in HEK293 cells - 0 hour (AID 1224880); further: nearly all actives have a fitted effect of over 45% in size; further: potency means the concentration at half of the fitted maximal effect; on activity change, negative = cytotoxicity: top concentration of the series differs between compounds
Outline: (§1)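 Kinetic, non-lysing viability readout. Seed HEK293 (600/well) with reagent, incubate 5 h at 37 C/5% CO2, pin 23 nL compound in DMSO, incubate at 37 C, read luminescence at 0, 8, 16, 24, 32, 40 h.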

[2] = A CellTox Green Cytotoxicity Assay to monitor cytotoxicity in HEK293 cells - 32 hour (AID 1224881); further: nearly all actives have a fitted effect of over 40% in size
Outline: (§2)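 Real-time, in one plate: 600 HEK293 cells/well with dead-cell DNA dye, pinned compound after 5 h, 37 C incubation over 40 h; viable cells give no appreciable fluorescence.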

[3] = A CellTox Green Cytotoxicity Assay to monitor cytotoxicity in HepG2 cells - 0 hour (AID 1224882); further: nearly all actives have a fitted effect of over 35% in size
Outline: (§3)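 Cytotoxicity was tracked as dead-cell DNA fluorescence in HepG2 cells treated with test compounds at 37 C; each time-point value comes from one kinetic series spanning 0, 8, 16, 24, 32 and 40 h.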

[4] = A CellTox Green Cytotoxicity Assay to monitor cytotoxicity in HepG2 cells - 32 hour (AID 1224883); further: nearly all actives have a fitted effect of over 50% in size
Outline: as §3

[5] = A CellTox Green Cytotoxicity Assay to monitor cytotoxicity in HEK293 cells - 8 hour (AID 1224884); further: nearly all actives have a fitted effect of over 35% in size
Outline: as §2

[6] = qHTS RealTime-Glo MT Cell Viability Assay in HEK293 cells - 8 hour (AID 1224887); further: nearly all actives have a fitted effect of over 50% in size; further: potency means the concentration at half of the fitted maximal effect; on activity change, negative = cytotoxicity: top concentration of the series differs between compounds
Outline: as §1

[7] = qHTS RealTime-Glo MT Cell Viability Assay in HepG2 cells - 0 hour (AID 1224889); further: nearly all actives have a fitted effect of over 50% in size; further: potency means the concentration at half of the fitted maximal effect
Outline: (§4)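 HepG2 cells were seeded at 600 cells/well together with NanoLuc luciferase and a cell-permeant prosubstrate, preincubated 5 h at 37 C/5% CO2, then pin-dosed with compounds in DMSO. Nonlytic luminescence from viable cells was read at each time point.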

[8] = qHTS RealTime-Glo MT Cell Viability Assay in HepG2 cells - 16 hour (AID 1224885); further: nearly all actives have a fitted effect of over 50% in size
Outline: as §4

[9] = qHTS RealTime-Glo MT Cell Viability Assay in HEK293 cells - 24 hour (AID 1224886); further: nearly all actives have a fitted effect of over 50% in size; further: potency means the concentration at half of the fitted maximal effect; on activity change, negative = cytotoxicity: top concentration of the series differs between compounds
Outline: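 HEK293 cells were seeded at 600 cells/well together with NanoLuc luciferase and cell-permeant prosubstrate, preincubated 5 h at 37 C/5% CO2, then given compound in DMSO by pintool. Luminescence from viable-cell prosubstrate reduction was read repeatedly over 40 h.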

[10] = A CellTox Green Cytotoxicity Assay to monitor cytotoxicity in HEK293 cells - 16 hour (AID 1224888); further: nearly all actives have a fitted effect of over 35% in size
Outline: as §2
On the % scale 0 is the no-effect control and ±100 the full control effect.

COC(C)(C)CCCC(C)CC=O (centres undefined)
inactive: Potency [1] | Potency [2] | Potency [3] | Potency [4] | Potency [5] | Potency [6] | Potency [7]

C=C1CC[C@H]2C[C@@H]1C2(C)C
inactive: Potency [1] | Potency [2] | Potency [3] | Potency [4] | Potency [8] | Potency [9] | Potency [6] | Potency [10] | Potency [7]

CC(C)NCC(O)c1ccc(NS(C)(=O)=O)cc1 (centres undefined)
inactive: Potency [1] | Potency [2] | Potency [3] | Potency [4] | Potency [5] | Potency [6] | Potency [10] | Potency [7]

N=c1nc(N2CCCCC2)cc(N)n1O
inactive: Potency [1] | Potency [2] | Potency [3] | Potency [4] | Potency [8] | Potency [9] | Potency [6] | Potency [10] | Potency [7]

C=CCCCCCCCCC=O
inactive: Potency [1] | Potency [2] | Potency [3] | Potency [4] | Potency [5] | Potency [9] | Potency [6] | Potency [7]

CC(=O)OCC(=O)[C@@]1(O)CCC2C3CCC4=CC(=O)CC[C@]4(C)C3[C@@H](O)C[C@@]21C (some centres undefined)
inactive: Potency [2] | Potency [3] | Potency [4] | Potency [8] | Potency [9] | Potency [6] | Potency [10]
active: Potency [1] 8.49 µM | Potency [7] 2.39 µM

CC[N+](C)(C)c1cccc(O)c1
inactive: Potency [1] | Potency [2] | Potency [3] | Potency [4] | Potency [5] | Potency [6] | Potency [10] | Potency [7]

NS(=O)(=O)c1cc(C(=O)O)cc(N2CCCC2)c1Oc1ccccc1
inactive: Potency [1] | Potency [2] | Potency [3] | Potency [4] | Potency [5] | Potency [9] | Potency [6] | Potency [10] | Potency [7]

CC(=O)OCC(CCn1cnc2cnc(N)nc21)COC(C)=O
inactive: Potency [1] | Potency [2] | Potency [3] | Potency [4] | Potency [8] | Potency [9] | Potency [6] | Potency [10] | Potency [7]

NCCc1cnc[nH]1
inactive: Potency [1] | Potency [2] | Potency [3] | Potency [4] | Potency [8] | Potency [9] | Potency [6] | Potency [10] | Potency [7]

NC(=O)c1cn(Cc2c(F)cccc2F)nn1
inactive: Potency [1] | Potency [2] | Potency [3] | Potency [4] | Potency [8] | Potency [9] | Potency [6] | Potency [10] | Potency [7]

Nc1ccccc1S(=O)(=O)O
inactive: Potency [1] | Potency [2] | Potency [3] | Potency [4] | Potency [5] | Potency [9] | Potency [6] | Potency [7]

O=C1CCCC(=O)C1
inactive: Potency [1] | Potency [2] | Potency [3] | Potency [4] | Potency [5] | Potency [9] | Potency [6] | Potency [7]

NC(CSCC(=O)O)C(=O)O (centres undefined)
inactive: Potency [1] | Potency [2] | Potency [3] | Potency [4] | Potency [5] | Potency [6] | Potency [10] | Potency [7]

COC(=O)c1cc(C(=O)OC)cc(S(=O)(=O)O)c1
inactive: Potency [1] | Potency [2] | Potency [3] | Potency [4] | Potency [5] | Potency [6] | Potency [10] | Potency [7]

CC/C=C\CC/C=C/CO
inactive: Potency [1] | Potency [2] | Potency [3] | Potency [4] | Potency [5] | Potency [9] | Potency [6] | Potency [10] | Potency [7]

CC(=O)OC/C=C(\C)CC/C=C(\C)CCC=C(C)C
inactive: Potency [1] | Potency [2] | Potency [3] | Potency [4] | Potency [8] | Potency [9] | Potency [6] | Potency [10] | Potency [7]

NC(=O)COCCN1CCN(C(c2ccccc2)c2ccc(Cl)cc2)CC1 (centres undefined)
inactive: Potency [1] | Potency [2] | Potency [3] | Potency [4] | Potency [8] | Potency [9] | Potency [6] | Potency [10] | Potency [7]

CC(C)(O)C#CC(C)(C)O
inactive: Potency [1] | Potency [2] | Potency [3] | Potency [4] | Potency [5] | Potency [9] | Potency [6] | Potency [10] | Potency [7]

CCSC(=O)N(CC(C)C)CC(C)C
inactive: Potency [1] | Potency [2] | Potency [3] | Potency [4] | Potency [8] | Potency [9] | Potency [6] | Potency [10] | Potency [7]

CCOC(=O)C(=O)OCC
inactive: Potency [1] | Potency [2] | Potency [3] | Potency [4] | Potency [5] | Potency [9] | Potency [6] | Potency [10] | Potency [7]

CCCCOCCOCCOCCCC
inactive: Potency [1] | Potency [2] | Potency [3] | Potency [4] | Potency [8] | Potency [9] | Potency [6] | Potency [7]

ClC(Cl)(Br)Br
inactive: Potency [1] | Potency [2] | Potency [3] | Potency [4] | Potency [5] | Potency [9] | Potency [6] | Potency [10] | Potency [7]

CCCCC(CC)COC(=O)c1ccccc1O (centres undefined)
inactive: Potency [1] | Potency [2] | Potency [4] | Potency [5] | Potency [8] | Potency [9] | Potency [6] | Potency [10] | Potency [7]

CO[Si](CCCOCC1CO1)(OC)OC (centres undefined)
inactive: Potency [1] | Potency [2] | Potency [4] | Potency [5] | Potency [8] | Potency [9] | Potency [6] | Potency [10] | Potency [7]

CCC(=O)OC(C)c1ccccc1 (centres undefined)
inactive: Potency [1] | Potency [2] | Potency [3] | Potency [4] | Potency [8] | Potency [6] | Potency [7]

N[C@H](C(=O)O)c1ccc(O)cc1
inactive: activity change, negative = cytotoxicity [1] -0.65% [at 15.8 µM] | Potency [2] | cytotoxicity increase [4] -6.23% [at 15.8 µM] | cytotoxicity increase [5] 0.0185% [at 15.8 µM] | activity change, negative = cytotoxic [8] 1.01% [at 15.8 µM] | activity change, negative = cytotoxicity [9] 1.77% [at 15.8 µM] | activity change, negative = cytotoxicity [6] 4.01% [at 15.8 µM] | activity change [10] 0.584% [at 15.8 µM, active compounds read high] | activity change, negative = cytotoxicity [7] 1.28% [at 15.8 µM]

CCCN1CCCC[C@H]1C(=O)Nc1c(C)cccc1C
inactive: Potency [1] | Potency [2] | Potency [3] | Potency [4] | Potency [9] | Potency [6] | Potency [10] | Potency [7]

CCOC(=O)Nc1ccc(NCc2ccc(F)cc2)nc1N
inactive: Potency [1] | Potency [2] | Potency [4] | Potency [5] | Potency [8] | Potency [9] | Potency [6] | Potency [10] | Potency [7]

N=C(N)c1ccccc1
inactive: Potency [1] | Potency [2] | Potency [4] | Potency [5] | Potency [8] | Potency [9] | Potency [6] | Potency [10] | Potency [7]

Cc1sccc1Br
inactive: Potency [1] | Potency [2] | Potency [4] | Potency [5] | Potency [8] | Potency [9] | Potency [6] | Potency [10] | Potency [7]

O=S(O)CO
inactive: Potency [1] | Potency [2] | Potency [3] | Potency [4] | Potency [8] | Potency [9] | Potency [6] | Potency [7]

O=C(O)CCCc1ccccc1
inactive: Potency [1] | Potency [2] | Potency [4] | Potency [5] | Potency [8] | Potency [9] | Potency [6] | Potency [10] | Potency [7]

NC(=O)c1ccc(N)cc1
inactive: Potency [1] | Potency [2] | Potency [4] | Potency [5] | Potency [8] | Potency [9] | Potency [6] | Potency [10] | Potency [7]

O=C(CCCN1CCC(O)(c2cccc(C(F)(F)F)c2)CC1)c1ccc(F)cc1
inactive: Potency [1] | Potency [2] | Potency [3] | Potency [5] | Potency [7]
active: Potency [9] 16.9 µM | Potency [6] 15.1 µM

C[N+](C)(C)CC(O)CC(=O)[O-] (centres undefined)
inactive: Potency [1] | Potency [2] | Potency [3] | Potency [4] | Potency [8] | Potency [6] | Potency [10] | Potency [7]

Cc1cccn2c(=O)c(-c3nnn[nH]3)cnc12
inactive: activity change, negative = cytotoxicity [1] 7.45% [at 15.8 µM] | Potency [2] | cytotoxicity increase [4] 2.82% [at 15.8 µM] | cytotoxicity increase [5] 9.95% [at 15.8 µM] | activity change, negative = cytotoxic [8] -6.35% [at 15.8 µM] | activity change, negative = cytotoxicity [9] 2.84% [at 15.8 µM] | activity change, negative = cytotoxicity [6] -0.563% [at 15.8 µM] | activity change [10] 17.3% [at 15.8 µM, active compounds read high] | activity change, negative = cytotoxicity [7] -3.79% [at 15.8 µM]

CN1CC(=O)NC1=N
inactive: Potency [1] | Potency [2] | Potency [3] | Potency [4] | Potency [9] | Potency [6] | Potency [10] | Potency [7]

O=C(O)CCCl
inactive: Potency [1] | Potency [2] | Potency [3] | Potency [4] | Potency [8] | Potency [9] | Potency [6] | Potency [7]

COCCCOCCCOC
inactive: Potency [1] | Potency [2] | Potency [3] | Potency [5] | Potency [6] | Potency [10] | Potency [7]
